Experimental data published in ChEMBL document CHEMBL1961873, “Compounds: GSK PKIS; Assays: Nanosyn kinase panel” (2012).

Biological target: Tyrosine-protein kinase SYK (Homo sapiens) (UniProt P43405)
Conditions: at 0.1 µM
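Also: reported percentages are mean inhibition values for SYK.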

Compound	inhibition
Nc1ncnc2occ(-c3ccc(NC(=O)Nc4cc(C(F)(F)F)cc(C(F)(F)F)c4)cc3)c12	-5.69%
CCn1c(-c2nonc2N)nc2c(N3CCCC3)nccc21	-1.66%
CCn1c(-c2nonc2N)nc2cnc(Oc3cccc(NC(=O)c4ccc(OCCN5CCOCC5)cc4)c3)cc21	-4.21%
COc1ccccc1Nc1ncc(-c2ccccc2)o1	-1.37%
Cc1cccc(-c2n[nH]cc2-c2ccc3ncccc3n2)n1	1.27%
CC1=C(C(=O)Nc2ccc3[nH]ncc3c2)C(c2ccc(F)cc2)NC(=O)N1 (centres undefined)	0.2%
CCCN1CCC=C(c2ccc(Nc3nc(Nc4ccccc4C(N)=O)c4cc[nH]c4n3)c(C)c2)C1	-0.42%
CS(=O)(=O)Nc1ccc(N/C=C2\C(=O)Nc3ccccc32)cc1	-1.22%
CCN1CCC(CC(=O)Nc2n[nH]c3nc(-c4cccs4)c(Br)cc23)CC1	-1.06%
CS(=O)(=O)CCNCc1ccc(-c2ccc3ncnc(Nc4ccc(OCc5cccc(F)c5)c(C(F)(F)F)c4)c3c2)o1	-6.45%
COc1ccc(-c2nn3ncccc3c2-c2ccnc(Nc3ccc(Cl)c(C(F)(F)F)c3)n2)cc1	-1.43%
c1cnn2ncc(-c3ccnc(Nc4ccc5c(c4)OCCO5)n3)c2c1	-8.51%
CCn1c(-c2nonc2N)nc2cncc(C(=O)N3CC[C@H](N)C3)c21	-5.72%
NCc1ccc(-c2nc(-c3ccc(Cl)c(O)c3)c(-c3ccncc3)[nH]2)cc1	-2.73%
COc1cc2ncn(-c3cc(OCc4ccccc4C(F)(F)F)c(C(N)=O)s3)c2cc1OC	-2.39%
COc1ccc(-c2ccncc2)cc1C(N)=O	-1.18%
Cc1cc(O)cc(C)c1/C=C/c1cncc(-c2nn[nH]n2)c1	-3.2%

Compound	inhibition
Nc1nc(-c2ccc3c(c2)C(=Cc2cc(Br)c(O)c(Br)c2)C(=O)N3)cs1	1.06%
COc1cccc(-n2ncc3c(N/N=C/c4cccc(F)c4)ncnc32)c1	9.4%
COC(=O)Nc1nc2cc(Oc3ccc(NC(=O)Nc4cccc(C(=O)O)c4)cc3)ccc2[nH]1	5.41%
Cc1nn(C)c2cc(N(C)c3ccnc(Nc4cccc(S(N)(=O)=O)c4)n3)ccc12	-6.41%
COc1cc2ncn(-c3cc(OCc4ccccc4Cl)c(C(N)=O)s3)c2cc1OC	-2.2%
CC(=O)Nc1cccc(C#Cc2cncnc2Nc2ccc(OCc3cccc(F)c3)c(Cl)c2)n1	5.47%
COc1ccc(COc2ccc(Cc3cnc(N)nc3N)cc2OC)cc1	1.51%
Nc1nc(-c2ccccn2)c(-c2ccc3ncccc3n2)s1	-1.33%
CC1=C(C(=O)Nc2ccc3[nH]ncc3c2)C(c2ccc3ccccc3c2)CC(=O)N1 (centres undefined)	2.43%
Cn1cc(C=C2C(=O)Nc3cccnc32)c2ccccc21	3.56%
COc1ccc(-c2coc3ncnc(N)c23)cc1	-0.77%
CS(=O)(=O)CCNCc1nc(-c2ccc3ncnc(Nc4ccc(F)c(Cl)c4)c3c2)cs1	2.81%
O=C1Nc2ccc(C(=O)c3ccco3)cc2C1=Cc1cc(Cl)c(O)c(Cl)c1	-6.13%
COc1cc2ncn(-c3cc(O[C@H](C)c4ccccc4Cl)c(C(N)=O)s3)c2cc1OC	1.76%
CS(=O)(=O)CCN(CC#N)Cc1ccc(-c2ccc3ncnc(Nc4ccc(OCc5cccc(F)c5)c(Cl)c4)c3c2)o1	1.85%
CC(C)=Cc1cccc2c1/C(=N/Nc1ccc(S(N)(=O)=O)cc1)C(=O)N2	2.78%
CCn1c(-c2nonc2N)nc2c(C#CC(C)(C)O)nc(OC[C@@H](N)c3ccccc3)cc21	-1.58%
